Measurements taken from PubChem BioAssay AID1259420 (Broad Institute, 2018).
Several values for one entry are separate records, joined by “and”; a condition that tells them apart may be missing. Identical values can stand only once. In all, about 1,000 compounds went through this assay and about 250 (25%) were called active. About 31% were inconclusive and are not listed. These entries were drawn from the full list. Results with a measured potency or affinity are listed apart. A number with no mark means an inactive call. The rule behind the calls is not given here. Numbered stars: 1 amine (or outer) side, 2 acyl side, 3 side chain; on linkers, the order of the positions; unused ones are H or OH. Bridge positions count the residues as written; N and C are the ends. Square brackets hold non-standard residues; d marks the D form. Peptide text beside a SMILES is read from it. * marks the point of attachment. ξ: configuration not given here. pTerphenylCO(4''-OnC5H11) = CCCCCOc1ccc(-c2ccc(-c3ccc(C(=O)*)cc3)cc2)cc1; ξOrn(4,5-diOH) = O=C(C(CC(O)C(O)N[*:3])N[*:1])[*:2]; ξhTyr(βξ-OH,γξ-OH) = NC(C(=O)O)C(O)C(O)c1ccc(O)cc1; ξPro(3ξ-OH,4ξ-Me) = CC1CNC(C(=O)O)C1O; Hyp = O=C(O)[CH]1C[CH](O)CN1

Assay: compound activity on host-cell Toxoplasma growth – dose response (AID 1259420);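 note: host cells were HeLa; final incubation lasted 72 hours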
Settings: Toxoplasma gondii growth in host cells, no IFN-gamma

COc1ccc(CN2C[C@@H]3C[C@H](C(=O)Nc4ccccc4)[C@@H](C2)O3)cc1 showed a max activity (at 19.5 µM unless noted) of 24.7%.

In the case of CCCNC(=O)C[C@H]1CC[C@@H]2[C@H](COC[C@H](O)CN2C(=O)Nc2ccc(Cl)c(Cl)c2)O1, the max activity (at 19.5 µM unless noted) is reported as 22.5%.

In the case of CCCNC(=O)[C@@H]1[C@@H](CO)[C@@H]2Cn3c(ccc(C4=CCCCC4)c3=O)[C@@H]2N1Cc1ccccc1F, the max activity (at 19.5 µM unless noted) is reported as 15.2%.

With O=C(c1ccc[nH]1)N1CCC2(CC1)COCCN(c1ncccn1)C2 the max activity (at 10 µM) was -14% and the max activity (at 19.5 µM) was 9.97%.

Work on CC(C)CCN1Cc2c(C(=O)NC3CCCCC3)ncn2-c2ccccc2S1(=O)=O yielded a max activity (at 19.5 µM unless noted) of 17.3%.

Compound CO[C@@H]1CCN(c2ncccn2)C[C@@H]1Cc1cccc(C)c1 has a max activity (at 19.5 µM unless noted) of 13.3%.

CCCCCOc1ccc(-c2ccc(-c3ccc(C(=O)NC4CC(O)C(O)NC(=O)C5C(O)C(C)CN5C(=O)C(C(C)O)NC(=O)C(C(O)C(O)c5ccc(O)cc5)NC(=O)C5CC(O)CN5C(=O)C(C(C)O)NC4=O)cc3)cc2)cc1 (stereo not drawn) ({pTerphenylCO(4''-OnC5H11)}-[ξOrn(4,5-diOH)]T[Hyp][ξhTyr(βξ-OH,γξ-OH)]T[ξPro(3ξ-OH,4ξ-Me)]; lactam 1-C; configuration not given here) gave a max activity (at 19.5 µM unless noted) of 7.96% [at 0.6 µM].

O=C1N(c2ccccc2)c2ccccc2C1(Cc1ccncc1)Cc1ccncc1 showed a max activity (at 19.5 µM unless noted) of -9.88% [at 5 µM].

Work on C/C=C/c1ccc(C2[C@H]3CNC[C@@H]2N3S(=O)(=O)c2ccccc2C)cc1 (some centres undefined) yielded a max activity (at 19.5 µM unless noted) of 20.6%.

Compound O=C(C[C@H]1CC[C@@H]2[C@H](COC[C@H](O)CN2Cc2cc(F)ccc2F)O1)NCc1ccc(Oc2ccccc2)cc1 has a max activity (at 19.5 µM unless noted) of 29.1% [at 10 µM].

Compound O=C(C[C@@H]1CC[C@H]2[C@@H](COC[C@H](O)CN2Cc2ccc(Oc3ccccc3)cc2)O1)N1CCN(c2ccccc2)CC1 has a max activity (at 19.5 µM unless noted) of -11.8% [at 1.2 µM].

Compound CCCNC(=O)C[C@H]1CC[C@H]2[C@@H](COC[C@@H](O)CN2C(=O)Nc2ccc(Cl)c(Cl)c2)O1 has a max activity (at 19.5 µM unless noted) of -10.6% [at 10 µM].

O=C(C[C@H]1CC[C@@H]2[C@H](COC[C@@H](O)CN2Cc2ccc(Oc3ccccc3)cc2)O1)N1CCN(c2ccccc2)CC1 gave a max activity (at 19.5 µM unless noted) of 17.6%.

For O=C(C[C@H]1CC[C@H]2[C@@H](COC[C@H](O)CN2S(=O)(=O)c2ccccc2)O1)NCC1CCCCC1, the max activity (at 19.5 µM unless noted) was -7.1% [at 0.3 µM].

O=C(C[C@H]1CC[C@H]2[C@@H](COC[C@@H](O)CN2Cc2cc(F)ccc2F)O1)NCc1ccc(Oc2ccccc2)cc1 gave a max activity (at 19.5 µM unless noted) of 24%.

O=C(C[C@@H]1CC[C@@H]2[C@H](COC[C@H](O)CN2S(=O)(=O)c2ccccc2F)O1)N1CCC(Cc2ccccc2)CC1 gave a max activity (at 19.5 µM unless noted) of -4.67% [at 0.3 µM].

Work on O=C(C[C@@H]1CC[C@@H]2[C@H](COC[C@@H](O)CN2C(=O)Nc2cc(Cl)cc(Cl)c2)O1)N1CCOCC1 yielded a max activity (at 19.5 µM unless noted) of -20.4% [at 10 µM].

For O=C(C[C@H]1CC[C@H]2[C@@H](COC[C@H](O)CN2Cc2ccc(Oc3ccccc3)cc2)O1)N1CCN(c2ccccc2)CC1, the max activity (at 19.5 µM unless noted) was 19.6%.

In the case of CCCNC(=O)[C@H]1[C@H](CO)[C@H]2Cn3c(ccc(C4=CCCCC4)c3=O)[C@H]2N1Cc1ccccc1F, the max activity (at 19.5 µM unless noted) is reported as 26.7%.

With CCC(=O)N1CC(=O)N2[C@@H](CO)[C@H](c3ccc(C#CCC(C)C)cc3)[C@@H]2C1 the max activity (at 19.5 µM unless noted) was -4.73% [at 2.6 µM].

Compound N#Cc1ccc(-c2ccc(C3[C@@H]4CN(C(=O)C5CCCCC5)C[C@H]3N4)cc2)cc1 (some centres undefined) has a max activity (at 19.5 µM unless noted) of 18.4%.

In the case of COc1cccc(-c2ccc(C3[C@@H]4CN(C(=O)C5CCCCC5)C[C@H]3N4)cc2)c1 (some centres undefined), the max activity (at 19.5 µM unless noted) is reported as 23.3%.

With N#Cc1ccc(-c2ccc(C3[C@@H]4CN(S(=O)(=O)c5ccc(F)cc5)C[C@H]3N4)cc2)cc1 (some centres undefined) the max activity (at 19.5 µM unless noted) was 31.5% and 12.6% and 34.4%.

CS(=O)(=O)N1C[C@@H]2N[C@H](C1)[C@@H]2c1ccc(-c2ccccc2)cc1 gave a max activity (at 19.5 µM unless noted) of 14.6% [at 2.6 µM].

Work on Cn1cnc(S(=O)(=O)N2C[C@@H]3N[C@H](C2)C3c2ccc(-c3ccccc3F)cc2)c1 (some centres undefined) yielded a max activity (at 2.35 µM) of 9.35% and a max activity (at 19.5 µM) of 18.7%.

COc1cc(CN2C[C@@H]3N[C@H](C2)C3c2ccc(-c3ccc(C#N)cc3)cc2)cc(OC)c1 (some centres undefined) showed a max activity (at 19.5 µM unless noted) of 9.2% [at 10 µM].

COc1cccc(-c2ccc(C3[C@@H]4CN(Cc5ccccn5)C[C@H]3N4)cc2)c1 (some centres undefined) gave a max activity (at 19.5 µM unless noted) of 36.5%.

In the case of Cc1ccccc1-c1ccc(C2[C@@H]3CN(Cc4cncnc4)C[C@H]2N3)cc1 (some centres undefined), the max activity (at 19.5 µM unless noted) is reported as -6.61% [at 10 µM].

For O=C1CC2C(CCN2Cc2ccc(F)cc2)N1CCN1CCOCC1 (centres undefined), the max activity (at 19.5 µM unless noted) was -8.01% [at 5 µM].

Work on O=C(Cc1ccccn1)N1CC(=O)N2[C@H](C1)[C@@H](c1ccc(C#CCC3CCCC3)cc1)[C@@H]2CO yielded a max activity (at 19.5 µM unless noted) of 30% [at 21 µM].

For COC[C@H](N)C(=O)N1CCC(Cc2nnc(SC)n2C)CC1, the max activity (at 19.5 µM unless noted) was 7.97% [at 0.16 µM].

In the case of CCCNC(=O)[C@@H]1[C@@H](CO)[C@@H]2Cn3c(ccc(/C=C/c4ccccc4)c3=O)[C@@H]2N1CC1CC1, the max activity (at 19.5 µM unless noted) is reported as -5.81% [at 10 µM].
